# About 83,000 compounds went through this panel and 20% of them were active in at least one assay; those are over-represented in the sample as a whole.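 Cells were grown in 96-well plates and exposed to the test compound at a single concentration for 48 hours; results are reported as percent growth, with values below 10 considered active.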 A number with no mark means an inactive call. Active and inactive are the calls of the source.
# Test system: SF-539 CNS
# Experiment: NCI-60 one-dose screen, 48 h (100 = growth as untreated, 0 = no growth, -100 = all killed)
# Details: 10 µM unless noted
row,Compound,growth
1,COc1ccc(Nc2ncccc2C(=O)NCc2cn(Cc3cccc(Oc4ccccc4)c3)nn2)c(OC)c1,5.94% (active)
2,N/C(=N\S(=O)(=O)c1ccccc1)Nc1nc2ccccc2s1,91.2%
3,O=S(=O)(NCCCNc1nccc(-n2ccc3cccnc32)n1)c1cccc(C(F)(F)F)c1,109%
4,COc1cc(NC(N)=NCCC(C)(C)Oc2ccc(C(F)(F)F)cc2)ncc1C#N,11.7%
5,COc1ccc2c(c1)[nH]c(=O)c1c3cc(OC)ccc3cn21,7.14% (active)
6,FC(F)(F)c1cccc(-c2cn3c(ccc4ccccc43)n2)c1,99.5%
7,COc1ccc(CN2CCc3c(Sc4ccccc4)nc(N)nc3C2=O)c(OC)c1,66.5%
8,COc1ccc(Nc2ncccc2C(=O)NCc2cn(Cc3cccc(Oc4ccccc4)c3)nn2)cc1,33.6%
9,CCN(CC)CCC(CNc1ccnc2cc(Cl)ccc12)c1ccc(Cl)cc1 (stereo unspecified),-78.2% (active)
10,Cc1ccc(S(=O)(=O)C2=C3C(=C(c4ccccc4)c4ccccc43)CN(S(=O)(=O)c3ccc(C)cc3)C2)cc1,74.1%
11,O=C1C(Cl)=C(Nc2ccccn2)C(=O)c2ccccc21,25.4%
12,COc1cc(/C=C/C(=O)N2CCN(C(=O)/C=C/c3cc(OC)c(OC)c(OC)c3)CC2)cc(OC)c1OC,103%
13,c1ccc(-c2nnc(-c3ccccn3)s2)nc1,99.8%
14,Cc1c(C(=O)/C=C/c2csc3ccccc23)[n+](=O)c2ccccc2n1[O-],89.2%
15,O=C(NCCNc1nccc(-n2ccc3cccnc32)n1)c1ccc(C(F)(F)F)cc1,107%
16,C=C(C)[C@@H]1C[C@@H]2Cc3cc(Cl)ccc3N1O2,99.6%
17,O=S(=O)(CC(O)(c1ccccc1)c1ccccc1)CC(O)(c1ccccc1)c1ccccc1,2.42% (active)
18,NC1=NC(SCc2ccccc2CCl)c2ncn(Cc3ccccc3CCl)c2N1 (stereo unspecified),69.4%
19,C=C[C@@H]1C[C@@H]2Cc3c(C)cc(C)cc3N1O2,96.6%
20,COc1cc(/C=N\NC(=O)CN2CCN(c3cc4c(cc3F)c(=O)c(C(=O)N/N=C/c3cc(OC)c(OC)c(OC)c3)cn4C3CC3)CC2)cc(OC)c1OC,-68.2% (active)
21,Fc1ccc(-c2nc(-c3nc4ncccc4[nH]3)cc3c2[nH]c2ccccc23)cc1F,79.6%
22,COc1cc(-c2nc(-c3nc4ccc(Cl)cc4[nH]3)cc3c2[nH]c2ccccc23)cc(OC)c1OC,67.3%
23,C=C(C)[C@@H]1C[C@@H]2Cc3ccc(Cl)c(C)c3N1O2,90.8%
24,CCCCCCCCC(C)OC(=O)c1nn(C(C)=O)c2ccccc12 (stereo unspecified),98.7%
25,COc1cc(/C(C#N)=C/c2ccc3c(c2OC)OCO3)cc2c1OCO2,4.21% (active)
26,CC12CCC3C4(C)COC(c5ccco5)OC4CCC3(C)C1CC(C1=CCOC1=O)O2 (stereo unspecified),107%
27,C=C1CCC2C3(C)COC(c4ccc(N(C)C)cc4)OC3CCC2(C)C1C/C=C1/C(=O)OCC1O (stereo unspecified),99.2%

# Test system: UACC-257 melanoma
# Experiment: as above
# Details: 10 µM unless noted
row,Compound,growth
1,N#C/C(=C1C=C/C(=N/O)C(Cl)=C/1)c1ccc(Cl)cc1,76.2%
2,c1coc(CNc2ccnc(Nc3ccc(OCCN4CCCCC4)cc3)n2)c1,87.3%
3,C=C1CCC2C(C)(CO)C(O)CCC2(C)C1C/C=C1/C(=O)OCC1O/C=C/c1ccccc1 (stereo unspecified),83.6%
4,C=C(C)[C@@H]1CC[C@]2(C(=O)N3CCNCC3)CC[C@]3(C)[C@H](CC[C@@H]4[C@@]5(C)C/C(=C/c6ccncc6)C(=O)C(C)(C)[C@@H]5CC[C@]43C)[C@@H]12,104%
5,CCOC(=O)C1C(=O)C=C(c2ccc(OC)cc2)CC1c1sc(N(C)Cc2ccccc2)nc1Cl (stereo unspecified),91.2%
6,COc1cc(/C=C/C(=O)/C=C/c2cc(OC)c3c(c2)OCO3)cc2c1OCO2,103%
7,C[n+]1c(/C=C/c2c(O)ccc3ccccc23)ccc2ccccc21,46.1%
8,CCN(CC)CCC(CNc1c2ccc(Cl)cc2nc2ccc(OC)cc12)c1ccccc1 (stereo unspecified),-91.1% (active)
9,C=C1CC2(OC1=O)C(=O)N(CCCN1C(=O)C3(CC(=C)C(=O)O3)c3ccccc31)c1ccccc12 (stereo unspecified),30.4%
10,CN(CCCCCl)P(=O)(OCc1ccc([N+](=O)[O-])o1)C(F)(F)C[C@H](NC(=O)CNC(=O)c1ccc(N=[N+]=[N-])cc1)C(=O)NCCc1ccc(O)cc1 (stereo partly specified),104%
11,COc1ccc(C(=O)N2NC(=O)/C(=C/c3ccc(Br)cc3)N=C2c2ccccc2)cc1,95.5%
12,N#Cc1c(-c2ccccc2)cc(-c2ccccc2)n(CC(=O)NO)c1=O,67.5%
13,COc1ccc(Nc2ncccc2C(=O)NCc2cn(Cc3cccc(Oc4ccccc4)c3)nn2)c(OC)c1,85.5%
14,N/C(=N\S(=O)(=O)c1ccccc1)Nc1nc2ccccc2s1,92.6%
15,O=S(=O)(NCCCNc1nccc(-n2ccc3cccnc32)n1)c1cccc(C(F)(F)F)c1,108%
16,COc1cc(NC(N)=NCCC(C)(C)Oc2ccc(C(F)(F)F)cc2)ncc1C#N,-46.2% (active)
17,COc1ccc2c(c1)[nH]c(=O)c1c3cc(OC)ccc3cn21,72.5%
18,FC(F)(F)c1cccc(-c2cn3c(ccc4ccccc43)n2)c1,114%
19,COc1ccc(CN2CCc3c(Sc4ccccc4)nc(N)nc3C2=O)c(OC)c1,50.5%
20,COc1ccc(Nc2ncccc2C(=O)NCc2cn(Cc3cccc(Oc4ccccc4)c3)nn2)cc1,88.8%

row,Compound,growth
1,CCN(CC)CCC(CNc1ccnc2cc(Cl)ccc12)c1ccc(Cl)cc1 (stereo unspecified),-79.4% (active)
2,Cc1ccc(S(=O)(=O)C2=C3C(=C(c4ccccc4)c4ccccc43)CN(S(=O)(=O)c3ccc(C)cc3)C2)cc1,91%
3,O=C1C(Cl)=C(Nc2ccccn2)C(=O)c2ccccc21,-10% (active)
4,COc1cc(/C=C/C(=O)N2CCN(C(=O)/C=C/c3cc(OC)c(OC)c(OC)c3)CC2)cc(OC)c1OC,94.3%
5,c1ccc(-c2nnc(-c3ccccn3)s2)nc1,96%
6,Cc1c(C(=O)/C=C/c2csc3ccccc23)[n+](=O)c2ccccc2n1[O-],81.5%
7,O=C(NCCNc1nccc(-n2ccc3cccnc32)n1)c1ccc(C(F)(F)F)cc1,108%
8,C=C(C)[C@@H]1C[C@@H]2Cc3cc(Cl)ccc3N1O2,102%
9,O=S(=O)(CC(O)(c1ccccc1)c1ccccc1)CC(O)(c1ccccc1)c1ccccc1,102%
10,NC1=NC(SCc2ccccc2CCl)c2ncn(Cc3ccccc3CCl)c2N1 (stereo unspecified),42.5%
11,C=C[C@@H]1C[C@@H]2Cc3c(C)cc(C)cc3N1O2,101%
12,COc1cc(/C=N\NC(=O)CN2CCN(c3cc4c(cc3F)c(=O)c(C(=O)N/N=C/c3cc(OC)c(OC)c(OC)c3)cn4C3CC3)CC2)cc(OC)c1OC,22.2%
13,Fc1ccc(-c2nc(-c3nc4ncccc4[nH]3)cc3c2[nH]c2ccccc23)cc1F,92.2%
14,COc1cc(-c2nc(-c3nc4ccc(Cl)cc4[nH]3)cc3c2[nH]c2ccccc23)cc(OC)c1OC,100%
15,C=C(C)[C@@H]1C[C@@H]2Cc3ccc(Cl)c(C)c3N1O2,90%
16,CCCCCCCCC(C)OC(=O)c1nn(C(C)=O)c2ccccc12 (stereo unspecified),99.7%
17,COc1cc(/C(C#N)=C/c2ccc3c(c2OC)OCO3)cc2c1OCO2,62.2%
18,CC12CCC3C4(C)COC(c5ccco5)OC4CCC3(C)C1CC(C1=CCOC1=O)O2 (stereo unspecified),110%
19,C=C1CCC2C3(C)COC(c4ccc(N(C)C)cc4)OC3CCC2(C)C1C/C=C1/C(=O)OCC1O (stereo unspecified),49.5%

# From PubChem BioAssay (NCI)
